Measured values from PubChem BioAssay (EPA / NIEHS).
Several values for one entry are separate records, joined by “and”; a condition that tells them apart may be missing. Identical values can stand only once. Records with an inconclusive call do not appear. Some compounds were tested as several samples or in several runs, with calls that do not always agree. Activity calls are given as the source filed them. How the source made its calls, unless noted: active means hit-call score of the fitted dose curve at least 0.9, where 1 is the maximum; inactive means score below 0.9.

Experiments:
[1] = CCTE_Shafer_MEA_acute_network_burst_percentage: CCTE's Neural Acute Assay for Percentage of Network Bursts, Shafer Lab (AID 2284022);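 further: curves fitted for loss so actives lower network burst percentage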
Method in brief: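 Cortical neurons from rat were grown over microelectrode arrays and used on day 13 or 15 in vitro. Wells with at least 10 active electrodes received test chemical at 0.03-40 uM. Activity during 40 min of exposure was compared with the preceding 40-min baseline.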

[2] = CCTE_Shafer_MEA_acute_cross_correlation_area: CCTE's Neural Acute Assay for Area of Cross Correlation, Shafer Lab (AID 2284024);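 further: area under pooled inter-electrode spike cross-correlation near zero lag as percent change from own baseline; curves fitted for loss of cross-correlation area so actives lower synchrony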
Method in brief: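 Acute exposure of mature rat cortical networks (day 13 or 15 post-plating) to 0.03-40 uM compound. Spontaneous spiking on MEA, 40 min pre- and post-dose at 37 C.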

[3] = CCTE_Shafer_MEA_acute_cross_correlation_HWHM: CCTE's Neural Acute Assay for Cross Correlation at Half Width at Half Maximum, Shafer Lab (AID 2284026);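 further: percent change per well from pre-dose baseline in spike cross-correlogram half width; hits are a decrease in cross-correlogram half width relative to DMSO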
Method in brief: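 Primary cortex (rat), MEA, DIV 13/15; compound 0.03-40 uM; 40 min pre + 40 min post at 37 C; spike threshold 8x rms; wells need ≥10 active electrodes; endpoint = % change in cross-correlogram HWHM vs baseline, DMSO negative control.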

[4] = CCTE_Shafer_MEA_acute_synchrony_index: CCTE's Neural Acute Assay for Synchrony, Shafer Lab (AID 2284027);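 further: network synchrony index of spontaneous spiking in primary rat cortical neurons on MEAs; fitted for loss of signal so actives lower synchrony relative to DMSO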
Method in brief: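 Primary rat cortical neurons on 48-well MEAs, dosed at 0.03–40 uM on DIV 13 or 15. Spikes are recorded for 40 min at 37C before and after exposure, and synchrony index (0–1) is expressed as percent change from baseline per well.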

[5] = CCTE_Shafer_MEA_dev_firing_rate_mean: CCTE's Neural Network Formation Assay for Mean Firing Rate, Shafer Lab (AID 2284031);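 on AC50: curve fitted for loss of firing so AC50 reflects decreased mean firing rate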
Method in brief: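 Primary rat cortical neurons on 48-well MEA plates, exposed from plating day 0 with dosing renewed on DIV 5 and 9. Mean well firing rate over active electrodes, recorded days 5, 7, 9, 12, summarised as trapezoidal AUC.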

[6] = CCTE_Shafer_MEA_dev_active_electrodes_number: CCTE's Neural Network Formation Assay for Number of Active Electrodes, Shafer Lab (AID 2284040; active means hit-call score of the fitted dose curve at least 0.9, where 1 is the maximum;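 on AC50: potency for loss of active electrodes versus DMSO so lower counts are hits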)
Method in brief: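 Primary rat cortical neurons on 16-electrode MEA wells, exposed from day 0 through day 12 with compound renewed at DIV 5 and 9 feeds. Active electrodes (mean firing ≥5 spikes/min) counted at DIV 5, 7, 9, 12; trapezoidal AUC across days, loss-of-signal versus DMSO.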

[7] = CCTE_Shafer_MEA_dev_burst_rate: CCTE's Neural Network Formation Assay for Burst Rate, Shafer Lab (AID 2284042);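 on AC50: potency for loss of burst rate below DMSO control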
Method in brief: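 Developmental network assay measuring how 12-day exposure of rat cortical neuron cultures alters bursting on extracellular MEA recordings. Values are AUC of well-mean burst rate across four recording days, relative to DMSO vehicle.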

[8] = CCTE_Shafer_MEA_dev_bursting_electrodes_number: CCTE's Neural Network Formation Assay for Number of Bursting Electrodes, Shafer Lab (AID 2284043; active means hit-call score of the fitted dose curve at least 0.9, where 1 is the maximum;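 on AC50: potency is for loss of bursting electrodes relative to DMSO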)
Method in brief: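 Read-out is the per-well number of electrodes bursting at least once every 2 minutes, recorded on days 5, 7, 9 and 12 and collapsed by trapezoidal area under the curve. Cultures were primary rat cortical neurons on MEA plates, treated continuously from plating.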

[9] = CCTE_Shafer_MEA_dev_per_burst_interspike_interval: CCTE's Neural Network Formation Assay for Burst Interspike Interval, Shafer Lab (AID 2284044);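 further: mean spike spacing inside bursts as AUC over recordings on days 5 7 9 12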;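 on AC50: potency for a decrease of within-burst interspike interval below DMSO level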
Method in brief: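 Developmental network-formation MEA in primary rat cortical cultures with exposure spanning days 0–12. Within-burst ISI is averaged per well and integrated across recording days by area under the curve, with DMSO as negative control baseline.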

[10] = CCTE_Shafer_MEA_dev_burst_duration_mean: CCTE's Neural Network Formation Assay for Mean Burst Duration, Shafer Lab (AID 2284045);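 on AC50: curve fitted for loss meaning shorter burst duration than DMSO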
Method in brief: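 Read-out: average first-to-last-spike interval within single-electrode bursts, averaged over bursting electrodes per well, then summarised as area under the curve across days 5, 7, 9 and 12. Developing rat cortical networks were exposed from day 0.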

[11] = CCTE_Shafer_MEA_dev_interburst_interval_mean: CCTE's Neural Network Formation Assay for Mean Interburst Interval, Shafer Lab (AID 2284046);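 further: well-mean interburst interval of bursting electrodes as AUC over four recording days; curve fitted for decrease in interburst interval relative to DMSO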
Method in brief: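 Network formation assay in primary rat cortical cultures, exposed from DIV 0 to 12. Mean interburst interval per well, integrated as AUC over four recordings.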

[12] = CCTE_Shafer_MEA_dev_network_spike_number: CCTE's Neural Network Formation Assay for Number of Network Spikes, Shafer Lab (AID 2284048);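 further: synchronized bursts across electrodes counted on days 5 7 9 12 and integrated as AUC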;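 on AC50: fit as a loss of signal meaning fewer network spikes than DMSO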
Method in brief: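 Developing networks of primary rat cortical neurons are treated over 12 days starting at plating, with media and compound fully replaced on DIV 5 and 9. Network spike counts from four recording days are integrated as trapezoidal AUC.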

[13] = CCTE_Shafer_MEA_dev_network_spike_peak: CCTE's Neural Network Formation Assay for Mean Number of Electrodes in Network Spike, Shafer Lab (AID 2284049);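 on AC50: fitted for loss of signal meaning fewer electrodes in network spikes than DMSO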
Method in brief: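 Rat cortical primary culture, 1.5 x 10^5 cells/well, 48-well MEA (16 electrodes/well). Dosing day 0 through DIV 12, full media/compound exchange DIV 5, 9. AxIS adaptive spike detection; AUC over days 5/7/9/12; loss-of-signal vs DMSO.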

[14] = CCTE_Shafer_MEA_dev_spike_duration_mean: CCTE's Neural Network Formation Assay for Mean Spike Duration, Shafer Lab (AID 2284051);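 further: mean network spike duration pooled as area under curve over DIV 5 to 12 recordings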;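 on AC50: potency for a decrease in mean network spike duration versus DMSO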
Method in brief: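 With DMSO as baseline, loss of mean network spike duration was scored from extracellular recordings of rat cortical neurons on MEA plates. Exposure spanned plating to DIV 12; the four recording days were collapsed into one AUC value.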

[15] = target: Estrogen receptor (Homo sapiens) (UniProt P03372); experiment: CCTE_Deisenroth_AIME_384WELL_LUC_Active: CCTE's 384-well Estrogen Receptor Transactivation Assay with AIME metabolic competence (ERTA luciferase; metabolism positive), Deisenroth Lab (AID 2284030; active means hit-call score of the fitted dose curve at least 0.9, where 1 is the maximum)
Sequence of Estrogen receptor (Homo sapiens) (P03372 whole entry, looked up): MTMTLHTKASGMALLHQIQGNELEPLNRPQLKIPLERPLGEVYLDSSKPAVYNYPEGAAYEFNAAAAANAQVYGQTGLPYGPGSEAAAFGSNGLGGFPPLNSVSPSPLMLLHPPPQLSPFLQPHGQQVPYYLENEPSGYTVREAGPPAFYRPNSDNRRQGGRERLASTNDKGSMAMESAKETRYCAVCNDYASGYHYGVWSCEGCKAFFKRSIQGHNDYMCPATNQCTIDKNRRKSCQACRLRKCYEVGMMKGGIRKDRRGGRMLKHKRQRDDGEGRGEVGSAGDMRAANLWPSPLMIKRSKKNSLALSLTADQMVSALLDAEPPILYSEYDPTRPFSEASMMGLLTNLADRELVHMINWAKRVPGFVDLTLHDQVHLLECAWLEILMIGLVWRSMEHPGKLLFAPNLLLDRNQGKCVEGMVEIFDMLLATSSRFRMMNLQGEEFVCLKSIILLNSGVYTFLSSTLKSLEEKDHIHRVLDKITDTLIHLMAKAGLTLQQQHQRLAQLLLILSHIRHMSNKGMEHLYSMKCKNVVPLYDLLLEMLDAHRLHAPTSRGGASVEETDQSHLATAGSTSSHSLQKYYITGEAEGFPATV
Method in brief: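 In this metabolism-positive format, a 2-hour exposure to alginate-immobilized rat S9 precedes a 24 hour luciferase transactivation readout in VM7Luc4E2 cells. Dosing spans 10 concentrations from 0.002 to 200 uM.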

[16] = target: Estrogen receptor (Homo sapiens) (UniProt P03372); experiment: CCTE_Deisenroth_AIME_384WELL_LUC_Inactive: CCTE's 384-well Estrogen Receptor Transactivation Assay without AIME metabolic competence (ERTA luciferase; metabolism negative), Deisenroth Lab (AID 2284038; active means hit-call score of the fitted dose curve at least 0.9, where 1 is the maximum;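 further: VM7Luc4E2 breast cells given medium preincubated 2 h with S9-free microspheres; hits raise estrogen receptor luciferase signal so potencies reflect agonists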)
Method in brief: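 Metabolism-negative mode: chemicals (10-point, 0.002–200 uM) held 2 h with alginate-water microspheres, then conditioned medium applied to VM7Luc4E2 cells for 24 h. Luciferase induction referenced to 17beta-estradiol.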

[17] = CCTE_Deisenroth_AIME_384WELL_CTox_Inactive: Cytotoxicity Assessment (CTOX) in CCTE's 384-well Estrogen Receptor Transactivation Assay without AIME metabolic competence (metabolism negative), Deisenroth Lab (AID 2284039; active means hit-call score of the fitted dose curve at least 0.9, where 1 is the maximum;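 further: cell viability via live-cell protease substrate cleaved to fluorescent probe; cells exposed 24 h to medium preincubated 2 h with alginate-water beads without S9; loss of fluorescence signal means loss of viability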)
Method in brief: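 Fluorescence from a live-cell protease substrate, read after 24 h in VM7Luc4E2 cells, indicated viability. Test medium came from a 2 h AIME step without hepatic S9 (alginate-water microspheres); concentrations spanned 0.002 - 200 uM, single technical replicate per run.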

[18] = target: Estrogen receptor (Homo sapiens) (UniProt P03372); experiment: CCTE_Deisenroth_AIME_384WELL_LUC_Shift: CCTE's 384-well Estrogen Receptor Transactivation Assay with AIME metabolic competence data shift (ERTA luciferase; difference in metabolism positive and negative), Deisenroth Lab (AID 2284041);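 further: shift is response with S9 minus without S9 so positive means metabolism raised ER signal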
Method in brief: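 Test chemicals (0.002–200 uM, 10-point) were pre-incubated 2 h with alginate microspheres containing phenobarbital/beta-naphthoflavone-induced male Sprague Dawley rat liver S9 or water, then medium was transferred to VM7Luc4E2 cells for 24 h luciferase readout; shift = S9-positive minus S9-negative normalized response.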

DIO2 (gene 1734) = experiment: CCTE_GLTED_hDIO2: CCTE's human Deiodinase 2 (DIO2) Inhibition Assay, Great Lakes Toxicology and Ecology Division (GLTED) Lab (AID 2284050; active means hit-call score of the fitted dose curve at least 0.9, where 1 is the maximum)
Method in brief: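 Cell-free human DIO2 incubated 3 h with chemical; liberated iodide quantified by Sandell-Kolthoff absorbance. Triplicate plates; loss of signal fitted vs DMSO.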

Measured: AC50

ClC1=C(Cl)C2(Cl)C3C(Cl)C(Cl)CC3C1(Cl)C2(Cl)Cl (stereo not given)
inactive: [2] | [10]
active: [1] 33.8 µM | [3] 4.29 µM | [4] 0.283 µM | [5] 4.35 µM | [6] 5.54 µM | [7] 7.48 µM | [8] 7.54 µM | [9] 3.93 µM | [11] 7.68 µM | [12] 1.98 µM | [13] 6.76 µM | [14] 7.67 µM

CCOc1ccc(C(C)(C)COCc2cccc(Oc3ccccc3)c2)cc1
inactive: [2] | [3] | [7] | [10] | [12]
active: [1] 23.8 µM | [4] 28.1 µM | [5] 5.99 µM | [6] 10 µM | [8] 8.06 µM | [9] 14 µM | [11] 18 µM | [13] 6.54 µM | [14] 4.41 µM

COP(=O)(CCC(=O)NCO)OC
inactive: [1] | [2] | [3] | [4]

CC(C)(C)c1ccccc1OP(=O)(Oc1ccccc1)Oc1ccccc1
inactive: [2] | [5] | [6] | [7] | [9] | [10] | [11] | [12] | [13] | [14]
active: [1] 7.61 µM | [3] 8.14 µM | [4] 6.97 µM | [6] 24.3 µM | [8] 16.4 µM and 26.8 µM | [13] 22.9 µM | [14] 25.7 µM

O=C(O)CF
inactive: [15] | [16] | [17] | [18]

Cc1cccc(N)c1
inactive: [15] | [16] | [17] | [18]

CCOS(=O)(=O)OCC
inactive: [15] | [16] | [17] | [18]

CC1(C)CN=C(NN=C(/C=C/c2ccc(C(F)(F)F)cc2)/C=C/c2ccc(C(F)(F)F)cc2)NC1
active: DIO2 (gene 1734) 18.8 µM

C=CC(=O)OCC(F)(F)C(F)F
inactive: [5] | [7] | [12]
active: [6] 4.45 µM | [8] 4.87 µM | [9] 2.98 µM | [10] 8.76 µM | [11] 8.7 µM | [13] 9.04 µM | DIO2 (gene 1734) 47.3 µM | [14] 15 µM

O=C(O)C(F)(OC(F)(F)C(F)(F)C(F)(F)F)C(F)(F)F (stereo not given)
active: [7] 11.7 µM | [12] 0.402 µM
inactive: [5] | [6] | [7] | [8] | [9] | [10] | [11] | [12] | [13] | [14]

c1cc2c3c(cccc3c1)CC2
inactive: [5] | [6] | [7] | [8] | [9] | [10] | [11] | [12] | [13] | [14]
